Measurements reported in the supplement of paper PMC10981050.
Counter-ions that a name gives are not always drawn.

System: MOLM14
Assay: cell viability relative to vehicle control; higher = less cytotoxic
Conditions: 10 µM; SRSF2 genotype: SRSF2 P95H/wt
Summary of the method: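 Mutant clones made by CRISPR editing and their isogenic wild-type counterparts, from four leukaemia lines, were exposed to a single 10 µM dose of each library compound for 48 h. The supernatant was then removed and CellTiter-Glo luminescence was read. Viability was reported as percent of the on-plate vehicle control.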

Compound	cell viability
Cc1ccc2nc(NC(=O)CSc3nc4c(c(=O)n3-c3ccccc3)SCC4)sc2c1	98.9%
COC(=O)C1=C(C)NC(C)=C(C(=O)OCCN(C)Cc2ccccc2)C1c1cccc([N+](=O)[O-])c1 (stereo not given) [Nicardipine HCl]	87.9%
O=C(O)c1cccnc1Nc1cccc(C(F)(F)F)c1 [Niflumic acid]	93.8%
Cc1cc(Nc2cc(N3CCN(C)CC3)nc(/C=C/c3ccccc3)n2)n[nH]1 [ENMD-2076 L-(+)-Tartaric acid]	2.93%
CC(C)[C@H]1CC[C@H](C(=O)N[C@H](Cc2ccccc2)C(=O)O)CC1 [Nateglinide (Starlix)]	97.9%
O=C1C[C@@H](c2ccc(O)cc2)Oc2cc(O)cc(O)c21 [Naringenin]	111%
C=CC(=O)N1CCC[C@@H](n2nc(-c3ccc(Oc4ccccc4)cc3)c3c(N)ncnc32)C1	16.5%
CC(=O)OC(CC(C)C1=C2CC(O)C3C4(C)CCC(=O)C(C)(C)C4CCC3(C)C2(C)CC1)C1OC1(C)C (stereo not given) [Alisol B Acetate]	72.8%
CC(=O)Nc1cccc2c1c(Sc1ccc(Cl)cc1)c(C)n2CC(=O)O	105%
Cc1cc(NS(=O)(=O)c2ccc(N)cc2)no1 [Sulfamethoxazole sodium]	102%
C[C@@H]1O[C@@H](O[C@H]2[C@H](Oc3cc(O)c4c(c3)O[C@H](c3ccc(O)cc3)CC4=O)O[C@H](CO)[C@@H](O)[C@@H]2O)[C@H](O)[C@H](O)[C@H]1O [Naringin (Naringoside)]	106%
C[C@]12CC[C@H](O)CC1=CC[C@@H]1[C@@H]2CC[C@]2(C)C(n3cnc4ccccc43)=CC[C@@H]12 [Galeterone (TOK-001)]	88.2%
COc1cc(C(=O)N(CCCc2ccccc2)Cc2ccc(CC(=O)O)cc2)cc(OC)c1C	101%
Oc1ccc(OC2CCCCO2)cc1 (stereo not given) [Deoxyarbutin]	83.3%
NS(=O)(=O)c1ccccc1 [Benzenesulfonamide]	96.5%
COc1ccc([C@@H]2CC(=O)c3c(O)cc(O[C@@H]4O[C@H](CO)[C@@H](O)[C@H](O)[C@H]4O[C@@H]4O[C@@H](C)[C@H](O)[C@@H](O)[C@H]4O)cc3O2)cc1 [Poncirin]	102%
CC(=O)Oc1cc(C(F)(F)F)ccc1C(=O)O [Triflusal]	97.7%
OC1OC[C@@H](O)[C@@H](O)[C@@H]1O (stereo partly drawn) [D(-)-Arabinose]	100%
CC[C@@H]([C@H](C)O)n1ncn(-c2ccc(N3CCN(c4ccc(OC[C@@H]5CO[C@@](Cn6cncn6)(c6ccc(F)cc6F)C5)cc4)CC3)cc2)c1=O [Posaconazole]	62.2%
Nc1nc(-c2nn(Cc3ccccc3F)c3ncccc23)ncc1C1CC1	104%

Compound	cell viability
COc1cc2c(cc1OC)[C@@H](Cc1ccc(O)c(Oc3cc4c(cc3OC)CCN(C)[C@@H]4Cc3ccc(O)cc3)c1)N(C)CC2 [Liensinine]	69.1%
NC(=O)c1cnccn1 [Pyrazinamide (Pyrazinoic acid amide)]	103%
CC(C)(C)NS(=O)(=O)c1cncc(-c2cc(F)c3nc(N)nn3c2)c1	92.5%
CC(=O)O[C@@H]1C[C@@]23C[C@@]24CC[C@H](O[C@@H]2OC[C@@H](O)[C@H](O)[C@H]2O)C(C)(C)[C@@H]4CC=C3[C@]2(C)C[C@@H]3OC4(C[C@@H](C)[C@@H]3[C@@]12C)OC(O)C1(C)OC41 (stereo not given in full) [Cimicifugoside]	108%
O=C(O)c1ccc(CN2CCC(CN[C@@H]3C[C@H]3c3ccccc3)CC2)cc1	98.7%
CN1C(N)=N[C@](C)(c2cc(NC(=O)c3ccc(F)cn3)ccc2F)CS1(=O)=O [Verubecestat (MK-8931)]	94.4%
O=C[C@H](O)[C@@H](O)[C@H](O)CO [Xylose]	91.8%
COc1ccc(CCNCC(O)COc2cccc(C)c2)cc1OC (stereo not given) [Bevantolol hydrochloride]	90.6%
C/C=C1\[C@H]2C=C(C)C[C@]1(N)c1ccc(=O)[nH]c1C2 [(-)-Huperzine A (HupA)]	115%
COC(=O)CCC(C)C1CCC2C3C(O)CC4CC(O)CCC4(C)C3CC(O)C12C (stereo not given) [Methyl Cholate]	55.6%
Cc1cccc(C)c1NC(=O)c1cc(S(N)(=O)=O)c(Cl)cc1O [Xipamide]	101%
Cn1nnc2c(C(N)=O)ncn2c1=O [Temozolomide]	86%
COc1ccc(Oc2cc(NCCC(F)(F)F)c3ncc(-c4ccc(C(=O)NC5CC5)c(C)c4)n3n2)c(F)c1F	58.9%
NC(=O)Cc1c[nH]c2ccccc12 [Indole-3-acetamide]	92.9%
COc1ccc(CC(=O)O)cc1OC [Homoveratrumic acid]	89.3%
COc1ccc2c(c1O)-c1c(O)c(OC)cc3c1[C@H](C2)[N+](C)(C)CC3 [Magnoflorinechloride]	103%
CC(c1cc2ccccc2s1)N(O)C(N)=O (stereo not given) [Zileuton]	98.7%
Cc1c(C(=O)N2CCOc3ccc(-c4ccc(N)nc4)cc3C2)ccc(S(C)(=O)=O)c1F	71.2%
CC(C)(Oc1ccc(Cl)cc1)C(=O)OCCOC(=O)c1cccnc1 [Etofibrate]	94.7%
COc1cc(-c2oc3cc(O)cc(O)c3c(=O)c2OC2OC(COC3OC(C)C(O)C(O)C3O)C(O)C(O)C2OC2OC(C)C(O)C(O)C2O)ccc1O (stereo not given) [Typhaneoside]	98.5%
